{
  "source": "PubChem BioAssay (NCATS)",
  "note": "Inconclusive results are not listed. Unmarked numbers belong to inactive results. Activity calls are given as the source filed them. Calls follow the shape of the dose curve; as a rule, active = well fitted cell-killing curve with a large enough effect; inconclusive = small, poorly fitted or top-dose-only effect, or effect the other way; inactive = no such curve, though single readings can be large or run the other way. Potency is read from the fitted curve at half-maximal effect.",
  "data": [
    {"test": "Quantitative highthroughput screen to assess conditional lethalithy of SEM cells grown in RPMI1640 with dialyzed fetal bovine serum (RPMI+ds) (AID 1963884); also: nearly all actives have a fitted effect of over 35% in size", "settings": "SEM B-ALL cells, RPMI+dialyzed FBS, CellTiter-Glo viability, 48 h; series mostly up to 45.8 µM; viability: at the top concentration", "source_text": "Assay Provider: Jason Cantor Ph.D.\nDepartment of Biochemistry\nUniversity of Wisconsin-Madison, Madison, WI, USA\nChemical screening studies have identified drug sensitivities across hundreds of cancer cell lines but most putative therapeutics fail to translate. Discovery and development of drug candidates in models that more accurately reflect nutrient levels in human blood is a major challenge. Here we performed high-throughput screens in conventional versus Human Plasma-Like Medium (HPLM) to identify compounds that were \"missed\" when screening using the artificial culture condition. Sets of conditional anticancer compounds spanned phases of clinical development and included non-oncology drugs were assessed. […] We also traced conditional phenotypes for several chemotherapeutics to availability of HPLM-specific metabolites and confirmed others for compounds whose reported targets are encoded by nonessential genes. Our findings establish generalizable strategies for exploiting conditional lethality in HPLM to reveal therapeutic candidates and mechanisms of action in cancer cells.\nDescribed herein are the results of each viability screens against three cell lines: NOMO1 (an acute myeloid leukemia cell line); P12-Ichikawa (a T-cell acute lymphoblastic leukemia); and SEM (a B-cell ALL). Each assay was screened using 3 different cell culture media: homemade human plasma-Like medium with 10% dialyzed fetal bovine serum (HPLM+ds); RPMI1640 with 10% untreated FBS and 5mM glucose (RPMI+s); and RPMI1640 with 10% dialyzed fetal bovine serum and 5 mM glucose (RPMI+ds).\nPROTOCOL TABLE (as described by Inglese J, Shamu CE and Guy RK. 2007)\nSEQUENCE No. (e.g., 1, 2, 3, etc.); […] (e.g., Cells, Incubation, Reagent, etc.); VALUE and DESCRIPTION.\n1; Cells; 5 uL; white, solid bottom 1536-well Greiner assay plate.\n2; Compounds; 23 nL; Kalypsis pin tool (Wako USA) equipped with a 1536-well pin head to transfer to the assay plates.\n3; Incubation; 48 hours; 37C incubation.\n4; Reagent; 3 uL; CellTiter Glo (Promega).\n5; Incubation; 5 min, room temperature\n6; Detection; Luminescence, Viewlux PerkinElmer.\nNOTES (numbers refer to Sequence numbers above)\n1. Briefly, 5 ul of cell reagent was dispensed using a Multidrop Combi Dispenser. The NOMO1 and SEM cells were plated at 500 cells/well and the P12-Ichikawa line at 1000 cells/well.\n2. After seeding the cells, 23 nL of MIPE 4.1 library compounds (in DMSO) were added to each plate using a Kalypsys 1536 Pintool dispenser. Bortezomib at final concentration of […] and DMSO were added to each plate as positive and negative controls respectively. For each screen, MIPE 4.1 compounds were added over an eleven-point concentration range […] in 3-fold dilutions.\n3. Each plate was covered with a stainless steel gasketed lid to prevent evaporation and incubated for 48 hour at 37C, 95% relative humidity, and 5% CO2.\n4-5. Three microliter CellTilter-GloTM luminescent substrate mix (Promega) reagent was added to the assay plate and incubated at room temperature for 5 min.\n6. The luminescence signal was measured using a ViewLux (PerkinElmer) multiplate reader with a 2 second exposure time per plate. Data for each compound were normalized as percent viability such that measurements for DMSO and the empty well controls in each plate were defined as 100% and 0%, respectively.", "values": [
      {"smiles": "CN1C(=O)c2sccc2N(C)c2nc(Nc3ccc(S(N)(=O)=O)cc3)ncc21", "Potency": "2340 nM (active)"},
      {"smiles": "COc1cc(Nc2ncc(F)c(Nc3ccc4c(n3)NC(=O)C(C)(C)O4)n2)cc(OC)c1OC", "Potency": "1660 nM (active)"},
      {"smiles": "O=C(NCCS(=O)(=O)c1ccc(C(F)(F)F)cn1)c1ccc(Cl)cc1", "viability": "97%"},
      {"smiles": "CN1CCN(CCCN2c3ccccc3Sc3ccc(C(F)(F)F)cc32)CC1", "viability": "90.3%"},
      {"smiles": "Cc1ccc(C(=O)Nc2cccc(C(F)(F)F)c2)cc1-c1ccc2nc(NCCN3CCOCC3)ncc2c1", "Potency": "4180 nM (active)"},
      {"smiles": "CC(C)(N)c1ccc(-c2nc3ccccc3nc2-c2ccccc2)cc1", "Potency": "33.2 nM (active)"},
      {"smiles": "Cc1ccccc1C(OCCN(C)C)c1ccccc1", "note": "(stereo not given)", "viability": "91.7%"},
      {"smiles": "COc1cccc(N(C)C(=S)Oc2ccc3c(c2)CCCC3)n1", "viability": "87%"},
      {"smiles": "CN(C)c1cc(NC(=O)CNC(C)(C)C)c(O)c2c1C[C@@H]1C[C@H]3[C@H](N(C)C)C(=O)C(C(N)=O)=C(O)[C@@]3(O)C(=O)C1=C2O", "viability": "75.7%"},
      {"smiles": "NC(=O)Nc1sc(-c2ccc(F)cc2)cc1C(N)=O", "Potency": "14800 nM (active)"},
      {"smiles": "CCN1CCN(Cc2ccc(-c3cc4c(N[C@H](C)c5ccccc5)ncnc4[nH]3)cc2)CC1", "Potency": "18700 nM (active)"},
      {"smiles": "COc1cc(F)c(C(C)C)cc1-c1ccc(C(F)(F)F)cc1CN1C(=O)O[C@H](c2cc(C(F)(F)F)cc(C(F)(F)F)c2)[C@@H]1C", "viability": "92.3%"},
      {"smiles": "CNC[C@H](O)c1ccc(O)c(O)c1", "viability": "79% [at 92.2 µM]"},
      {"smiles": "Cc1ccc(NC(=O)c2cccc(N(C)C)c2)cc1NC(=O)c1ccc(O)cc1", "viability": "95.5%"},
      {"smiles": "Cc1c(NC(=O)c2ccc(C(C)(C)C)cc2)cccc1-c1cn(C)c(=O)c(Nc2ccc(C(=O)N3CCOCC3)cc2)n1", "viability": "68.5%"},
      {"smiles": "COc1cccc(Nc2c(C(N)=O)cnc3c(C)cc(S(=O)(=O)c4cccc(C(=O)N(C)C)c4)cc23)c1", "viability": "85.4% [at 23.2 µM]"},
      {"smiles": "Cc1cccc(-c2[nH]c(C(C)(C)C)nc2-c2ccc3nccnc3c2)n1", "Potency": "18700 nM (active)"},
      {"smiles": "Nc1nc(F)nc2c1ncn2[C@@H]1O[C@H](CO)[C@@H](O)[C@@H]1O", "Potency": "74.3 nM (active)"},
      {"smiles": "O=C(O)c1ccc(O)c2ncc(N3CCOCC3)cc12", "Potency": "18700 nM (active)"},
      {"smiles": "COc1ccc([C@@H]2CNC(=O)C2)cc1OC1CCCC1", "viability": "93.7%"},
      {"smiles": "CCOC(=O)N1CCN([N+]([O-])=NOc2cc(ON=[N+]([O-])N3CCN(C(=O)OCC)CC3)c([N+](=O)[O-])cc2[N+](=O)[O-])CC1", "viability": "90.2%"},
      {"smiles": "Cc1cnc(Nc2ccc(CN3CCOCC3)cc2)nc1Nc1cccc(S(=O)(=O)NC(C)(C)C)c1", "Potency": "166 nM (active)"},
      {"smiles": "CN[C@H]1[C@@H](O)[C@@H]2O[C@@H]3O[C@H](C)CC(=O)[C@]3(O)O[C@@H]2[C@@H](NC)[C@H]1O", "viability": "92.1%"},
      {"smiles": "CON=C(C(=O)N[C@@H]1C(=O)N2C(C(=O)O)=C(Cn3ccc(=N)n3CCO)CS[C@H]12)c1csc(N)n1", "viability": "98.7%"},
      {"smiles": "CC(C)C(C)C=CC(C)C1CCC2C3=CC=C4CC(O)CCC4(C)C3CCC21C", "note": "(stereo not given)", "viability": "90.4%"},
      {"smiles": "O=C(O)c1cn(-c2ccc(F)cc2)c2cc(N3CCNCC3)c(F)cc2c1=O", "viability": "98.9%"},
      {"smiles": "CNC(=O)c1ccc(C)c(-n2c(C)cc(OCc3ccc(F)cc3F)c(Br)c2=O)c1", "viability": "84.6%"},
      {"smiles": "CNC(=O)[C@H](CC1=CN=C2C=CCC=C12)NC(=O)[C@@H](CC(=O)NO)CC(C)C", "viability": "88.1%"},
      {"smiles": "c1ccc([C@H]2CN3CCSC3=N2)cc1", "viability": "77.6%"},
      {"smiles": "O=C(NC1CCOCC1)c1ccc(-c2cc(-c3cn[nH]c3-c3ccccn3)ccn2)cc1", "viability": "113%"},
      {"smiles": "Cc1cc(CN2CCN(c3c(Br)cnc4nc(-c5ccc(N6CCN(C)CC6)cc5)[nH]c34)CC2)no1", "Potency": "743 nM (active)"},
      {"smiles": "CCCCCN(CCC12CC3CC(CC(C3)C1)C2)C(=O)NCCCc1ccncc1", "viability": "97.4%"},
      {"smiles": "COCCCOc1cc(C[C@@H](C[C@H](N)[C@@H](O)C[C@H](C(=O)NCC(C)(C)C(N)=O)C(C)C)C(C)C)ccc1OC", "viability": "76%"},
      {"smiles": "CS(=O)(=O)OCCCCOS(C)(=O)=O", "Potency": "20900 nM (active)"},
      {"smiles": "CCN(C)C(=O)Oc1cccc([C@H](C)N(C)C)c1", "viability": "96.6%"},
      {"smiles": "COc1cc2c(c(OC)c1OC)-c1ccc(OC)c(=O)cc1[C@@H](NC(C)=O)CC2", "viability": "3.37%"},
      {"smiles": "COC(=O)[C@@H]1[C@H]2C[C@@H]3c4[nH]c5ccccc5c4CCN3C[C@@H]2CC[C@@H]1O", "viability": "97.2%"},
      {"smiles": "O=C(C=Cc1ccc(CN(CCO)CCc2c[nH]c3ccccc23)cc1)NO", "Potency": "296 nM (active)"},
      {"smiles": "CN1CC(=O)N2C(Cc3c([nH]c4ccccc34)[C@H]2c2ccc3c(c2)OCO3)C1=O", "note": "(stereo not given in full)", "viability": "108%"},
      {"smiles": "C#CCN[C@@H]1CCc2ccccc21", "viability": "92.7%"}
    ]}
  ]
}
